Experimental data from PubChem BioAssay.
A number with no mark means an inactive call. For some assays here: Results with a measured potency or affinity are listed apart. Calls of active or inactive are those of the source. Unless noted, the rule behind the calls is not given here.

Experiments:
[1] = antimalarial activity against Dd2 strain (AID 2302;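 active = growth inhibition above 50% at the single 2 µM test dose, taken to imply half-maximal potency below 2 µM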;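 note: 0% = DMSO untreated growth and 100% = chloroquine plus artemisinin killed control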); settings: P. falciparum Dd2 in RBCs, LDH growth readout, 72 h; at 2 µM; active compounds read high
[2] = human hepatoma cell viability loss – ATP luminescence, cytotoxicity control for P. falciparum antimalarial project, primary screen (AID 2303;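 active = inhibition above 50%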;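 note: 0% = DMSO wells and 100% = digitonin-killed cells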); settings: HepG2 viability, 24-48 h, at 10 µM, active compounds read high
[3] = molecular target: L-lactate dehydrogenase (Plasmodium falciparum (isolate CDC / Honduras)) (UniProt Q27743); assay: PfLDH activity inhibition – cell lysate, 3D7 strain, counter-screen for P. falciparum growth inhibition project (AID 2304);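 note: 0% = vehicle and 100% = reference inhibitor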; settings: P. falciparum 3D7 crude extract, LDH APAD/NBT absorbance; at 2 µM; active compounds read high
[4] = inhibition of 3D7 malaria parasite growth – strain 3D7 (AID 2306);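 note: 0% = DMSO wells and 100% = chloroquine plus artemisinin control wells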; settings: P. falciparum 3D7 erythrocytic growth, LDH absorbance, 72 h; at 2 µM; active compounds read high
[5] = molecular target: Calcium-dependent protein kinase 1 (Plasmodium falciparum (isolate 3D7)) (UniProt P62344); assay: PfCDPK1 kinase inhibitors, biochemical, TCAMS library (AID 1159585; cut-off not given, nearly all actives have IC50 up to about 0.98 µM;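 note: inhibitors leave more ATP so luminescence rises with inhibition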); settings: recombinant PfCDPK1, Kinase-Glo ATP depletion luminescence
[6] = molecular target: Plasmodium falciparum protein kinase 6 (PK6, PF3D7_1337100) (UniProt Q8IDW1); assay: PfPK6 kinase inhibitors, biochemical, TCAMS library (AID 1159586); settings: recombinant PfPK6, Kinase-Glo ATP depletion luminescence
[7] = molecular target: Protein kinase 7 (PK7), Plasmodium falciparum 3D7 (PF3D7_0213400) (UniProt Q7YTF7); assay: inhibition of Plasmodium PK7 catalytic activity – biochemical, TCAMS antimalarial set, Kinase-Glo luminescence (AID 1159587); settings: recombinant PfPK7, Kinase-Glo ATP depletion luminescence
[8] = molecular target: Calcium-dependent protein kinase 4 (Plasmodium falciparum (isolate 3D7)) (UniProt Q8IBS5); assay: PfCDPK4 kinase inhibitors, biochemical, TCAMS library (AID 1159588; cut-off not given, nearly all actives have IC50 up to about 0.91 µM); settings: recombinant PfCDPK4, Kinase-Glo ATP depletion luminescence
Calcium-dependent protein kinase 4 (Plasmodium falciparum (isolate 3D7)), sequence (Q8IBS5 whole entry, looked up): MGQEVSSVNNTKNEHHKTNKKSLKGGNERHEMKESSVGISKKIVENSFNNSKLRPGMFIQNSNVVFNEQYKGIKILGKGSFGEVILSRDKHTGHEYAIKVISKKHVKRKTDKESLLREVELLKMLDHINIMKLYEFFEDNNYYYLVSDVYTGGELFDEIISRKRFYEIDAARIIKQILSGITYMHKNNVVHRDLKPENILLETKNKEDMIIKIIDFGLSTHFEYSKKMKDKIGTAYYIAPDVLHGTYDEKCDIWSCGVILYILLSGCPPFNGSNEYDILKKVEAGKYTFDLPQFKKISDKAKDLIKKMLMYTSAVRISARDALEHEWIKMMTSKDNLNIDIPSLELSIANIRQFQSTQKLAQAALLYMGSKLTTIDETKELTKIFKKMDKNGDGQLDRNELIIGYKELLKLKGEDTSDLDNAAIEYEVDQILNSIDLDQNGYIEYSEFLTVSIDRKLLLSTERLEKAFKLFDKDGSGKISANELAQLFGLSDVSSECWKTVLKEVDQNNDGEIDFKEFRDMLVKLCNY

L-lactate dehydrogenase (Plasmodium falciparum (isolate CDC / Honduras)), sequence (Q27743 whole entry, looked up): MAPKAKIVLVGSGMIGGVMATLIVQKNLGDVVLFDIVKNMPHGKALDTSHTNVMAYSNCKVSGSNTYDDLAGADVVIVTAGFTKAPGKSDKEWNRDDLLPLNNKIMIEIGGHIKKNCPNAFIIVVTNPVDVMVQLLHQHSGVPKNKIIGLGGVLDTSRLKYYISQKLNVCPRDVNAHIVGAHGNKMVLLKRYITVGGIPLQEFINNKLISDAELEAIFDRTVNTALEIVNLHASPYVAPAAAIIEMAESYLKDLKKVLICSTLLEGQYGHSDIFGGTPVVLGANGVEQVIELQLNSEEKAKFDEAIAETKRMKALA
Protein kinase 7 (PK7), Plasmodium falciparum 3D7 (PF3D7_0213400), sequence (Q7YTF7 1-343): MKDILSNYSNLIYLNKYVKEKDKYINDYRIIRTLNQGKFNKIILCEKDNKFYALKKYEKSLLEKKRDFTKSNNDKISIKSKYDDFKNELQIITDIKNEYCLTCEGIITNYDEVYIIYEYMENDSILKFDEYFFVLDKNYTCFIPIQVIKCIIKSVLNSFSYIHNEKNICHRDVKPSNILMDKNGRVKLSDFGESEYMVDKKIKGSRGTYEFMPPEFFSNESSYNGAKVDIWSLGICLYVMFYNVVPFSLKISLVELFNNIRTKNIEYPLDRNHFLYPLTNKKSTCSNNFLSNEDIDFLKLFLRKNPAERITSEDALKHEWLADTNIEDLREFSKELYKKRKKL
Calcium-dependent protein kinase 1 (Plasmodium falciparum (isolate 3D7)), sequence (P62344 whole entry, looked up): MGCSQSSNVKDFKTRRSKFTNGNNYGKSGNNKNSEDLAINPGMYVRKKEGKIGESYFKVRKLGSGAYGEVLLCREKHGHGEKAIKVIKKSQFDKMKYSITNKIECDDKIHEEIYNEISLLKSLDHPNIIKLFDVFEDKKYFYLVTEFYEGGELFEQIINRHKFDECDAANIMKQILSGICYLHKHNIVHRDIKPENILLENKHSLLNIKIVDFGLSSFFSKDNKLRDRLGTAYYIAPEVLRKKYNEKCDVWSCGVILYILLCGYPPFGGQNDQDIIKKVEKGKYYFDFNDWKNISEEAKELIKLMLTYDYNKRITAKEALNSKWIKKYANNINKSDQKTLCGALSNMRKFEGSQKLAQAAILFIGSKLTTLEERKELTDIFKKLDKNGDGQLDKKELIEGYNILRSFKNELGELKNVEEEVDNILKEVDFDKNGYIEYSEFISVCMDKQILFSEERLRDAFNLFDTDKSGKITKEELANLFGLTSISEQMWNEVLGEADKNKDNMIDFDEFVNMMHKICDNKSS
Plasmodium falciparum protein kinase 6 (PK6, PF3D7_1337100), sequence (Q8IDW1 1-305): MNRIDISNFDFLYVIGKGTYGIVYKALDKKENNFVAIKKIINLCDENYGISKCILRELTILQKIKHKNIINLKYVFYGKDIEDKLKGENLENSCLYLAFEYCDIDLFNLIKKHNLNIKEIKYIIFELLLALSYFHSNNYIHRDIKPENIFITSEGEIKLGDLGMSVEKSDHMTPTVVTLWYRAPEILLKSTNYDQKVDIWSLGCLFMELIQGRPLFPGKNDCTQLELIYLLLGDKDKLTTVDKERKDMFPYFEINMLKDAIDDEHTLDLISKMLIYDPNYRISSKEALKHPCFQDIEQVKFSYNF

Oc1ccc(CCNc2nc(NCCCOc3cccc(-c4ccccc4)c3)nc(N3CCNCC3)n2)cc1
growth inhibition [1]: 14%
inhibition [2]: 40%
inhibition [3]: -2%
growth inhibition [4]: 89% (active)
outcome [5]: inactive
outcome [6]: inactive
outcome [7]: inactive
outcome [8]: inactive

Cc1ccc(C(C)C)c(Oc2cnc(NC(CO)c3ccccc3)nc2N)c1 (stereo not given)
growth inhibition [1]: 0%
inhibition [2]: 27%
inhibition [3]: 4%
growth inhibition [4]: 95% (active)
outcome [5]: inactive
outcome [6]: inactive
outcome [7]: inactive
outcome [8]: inactive

Nc1cccc(C=CC(=O)Nc2ccnc3ccccc23)c1
growth inhibition [1]: 60% (active)
inhibition [2]: 7%
inhibition [3]: -1%
growth inhibition [4]: 98% (active)
outcome [5]: inactive
outcome [6]: inactive
outcome [7]: inactive
outcome [8]: inactive

O=C(/C=C/c1ccc(Cl)c(Cl)c1)N1CCC(CCCN2CCC(c3c[nH]c4ccccc34)CC2)CC1
growth inhibition [1]: 45%
inhibition [2]: 44%
inhibition [3]: -1%
growth inhibition [4]: 101% (active)
outcome [5]: inactive
outcome [6]: inactive
outcome [7]: inactive
outcome [8]: inactive

COc1ccc(NC(=O)[C@H](CC(C)C)Nc2ccnc(NCCc3ccc(F)cc3)n2)cc1
growth inhibition [1]: 22%
inhibition [2]: -6%
inhibition [3]: -2%
growth inhibition [4]: 86% (active)
outcome [5]: inactive
outcome [6]: inactive
outcome [7]: inactive
outcome [8]: inactive

CN1CCc2ccc(NC(=O)Nc3cccc(C(=O)c4ccccc4)c3)cc2C1
growth inhibition [1]: 16%
inhibition [2]: 11%
inhibition [3]: -1%
growth inhibition [4]: 83% (active)
outcome [5]: inactive
outcome [6]: inactive
outcome [7]: inactive
outcome [8]: inactive

CCCN1CCN(Cc2ccc(-c3ccc(-c4nc5ccccc5[nH]4)s3)cc2)CC1
growth inhibition [1]: 93% (active)
inhibition [2]: 29%
inhibition [3]: 5%
growth inhibition [4]: 103% (active)
outcome [5]: inactive
outcome [6]: inactive
outcome [7]: inactive
outcome [8]: inactive

CCOc1cc(C)ccc1C1CCN(CCCCNC(=O)c2ccc(NC(=O)c3cc(Cl)cc(Cl)c3)cc2)CC1
growth inhibition [1]: 78% (active)
inhibition [2]: 4%
inhibition [3]: -5%
growth inhibition [4]: 99% (active)
outcome [5]: inactive
outcome [6]: inactive
outcome [7]: inactive
outcome [8]: inactive

COCCOc1ccc(C(F)(F)F)cc1NC(=O)Cc1c(F)cccc1Cl
growth inhibition [1]: 74% (active)
inhibition [2]: 18%
inhibition [3]: 2%
growth inhibition [4]: 88% (active)
outcome [5]: inactive
outcome [6]: inactive
outcome [7]: inactive
outcome [8]: inactive

O=C(Nc1ccc(Cl)cc1)c1ccc(CN2CCCN(Cc3cccc(Cl)c3)CC2)cc1
growth inhibition [1]: 15%
inhibition [2]: 53% (active)
inhibition [3]: 1%
growth inhibition [4]: 96% (active)
outcome [5]: inactive
outcome [6]: inactive
outcome [7]: inactive
outcome [8]: inactive

CC1(C)CNCc2cc(NC(=O)/C=C/c3ccc(Cl)cc3)ccc21
growth inhibition [1]: 26%
inhibition [2]: 23%
inhibition [3]: -9%
growth inhibition [4]: 82% (active)
outcome [5]: inactive
outcome [6]: inactive
outcome [7]: inactive
outcome [8]: inactive

COc1cc(C2CCN(CCCCNC(=O)c3ccc(NC(=O)c4cc(C(F)(F)F)cc(C(F)(F)F)c4)cc3)CC2)ccc1OC(C)C
growth inhibition [1]: 100% (active)
inhibition [2]: 21%
inhibition [3]: 4%
growth inhibition [4]: 100% (active)
outcome [5]: inactive
outcome [6]: inactive
outcome [7]: inactive
outcome [8]: inactive

CN(C)CCOc1ccc2[nH]c(-c3cccc(OCc4ccccc4)c3)nc2c1C#N
growth inhibition [1]: 86% (active)
inhibition [2]: 48%
inhibition [3]: -5%
growth inhibition [4]: 100% (active)
outcome [5]: inactive
outcome [6]: inactive
outcome [7]: inactive
outcome [8]: inactive

CCOC(=O)C(C(C)=O)C(c1ccccc1)C(C(C)=O)C(=O)OCC (stereo not given)
growth inhibition [1]: 14%
inhibition [2]: 6%
inhibition [3]: 2%
growth inhibition [4]: 95% (active)
outcome [5]: inactive
outcome [6]: inactive
outcome [7]: inactive
outcome [8]: inactive

O=C(NCc1ccc(C(=O)NC2CCCCC2)cc1)c1ccc(O)c(-c2ccc(Cl)c(Cl)c2)c1
growth inhibition [1]: -4%
inhibition [2]: 5%
inhibition [3]: -6%
growth inhibition [4]: 93% (active)
outcome [5]: inactive
outcome [6]: inactive
outcome [7]: inactive
outcome [8]: inactive

Cc1cccc2[nH]c(-c3ccc(-c4ccc(CNCC5CCCO5)cc4)s3)nc12 (stereo not given)
growth inhibition [1]: 96% (active)
inhibition [2]: 11%
inhibition [3]: -5%
growth inhibition [4]: 100% (active)
outcome [5]: inactive
outcome [6]: inactive
outcome [7]: inactive
outcome [8]: inactive

CCCCN(C)CC#Cc1ccc(-c2ccc3[nH]c(C)c(Br)c(=O)c3c2)cn1
growth inhibition [1]: 93% (active)
inhibition [2]: 3%
inhibition [3]: -3%
growth inhibition [4]: 98% (active)
outcome [5]: inactive
outcome [6]: inactive
outcome [7]: inactive
outcome [8]: inactive

COc1ccc2nccc([C@@H](O)CN3CCC(NC(=O)C(c4cc5ccccc5o4)N4CCN(c5ccc(F)cc5)CC4)CC3)c2c1 (stereo not given in full)
growth inhibition [1]: 98% (active)
inhibition [2]: 15%
inhibition [3]: -1%
growth inhibition [4]: 100% (active)
outcome [5]: inactive
outcome [6]: inactive
outcome [7]: inactive
outcome [8]: inactive

CCN(CC)CCOc1ccc(C(O)(C#CC(O)(c2ccccc2)c2ccc(OCCN(CC)CC)cc2)c2ccccc2)cc1 (stereo not given)
growth inhibition [1]: 99% (active)
inhibition [2]: 81% (active)
inhibition [3]: 4%
growth inhibition [4]: 99% (active)
outcome [5]: inactive
outcome [6]: inactive
outcome [7]: inactive
outcome [8]: inactive

CN1CCCN(c2ccnc3cc4c(cc23)N(C(=O)c2ccccc2Cl)CC4)CC1
growth inhibition [1]: 30%
inhibition [2]: 4%
inhibition [3]: 3%
growth inhibition [4]: 88% (active)
outcome [5]: inactive
outcome [6]: inactive
outcome [7]: inactive
outcome [8]: inactive

O=C(Nc1ccc(Cl)c(Cl)c1)Nc1ccc2nccc(N3CCN(Cc4ccccc4)CC3)c2c1
growth inhibition [1]: 100% (active)
inhibition [2]: 31%
inhibition [3]: 1%
growth inhibition [4]: 101% (active)
outcome [5]: inactive
outcome [6]: inactive
outcome [7]: inactive
outcome [8]: inactive

CCCc1ccc(NC(=O)c2ccc(CN3CCCN(Cc4cccc(O)c4)CC3)cc2)cc1
growth inhibition [1]: 63% (active)
inhibition [2]: 51% (active)
inhibition [3]: -1%
growth inhibition [4]: 101% (active)
outcome [5]: inactive
outcome [6]: inactive
outcome [7]: inactive
outcome [8]: inactive

O=C(Nc1ccc2oc(-c3ccc(Br)cc3)nc2c1)c1ccc([N+](=O)[O-])o1
growth inhibition [1]: 21%
inhibition [2]: 9%
inhibition [3]: 2%
growth inhibition [4]: 92% (active)
outcome [5]: inactive
outcome [6]: inactive
outcome [7]: inactive
outcome [8]: inactive

COc1cc(C)nc2ccc(NC(=O)c3cc(C(F)(F)F)cc(C(F)(F)F)c3)cc12
growth inhibition [1]: 99% (active)
inhibition [2]: 16%
inhibition [3]: 0%
growth inhibition [4]: 101% (active)
outcome [5]: inactive
outcome [6]: inactive
outcome [7]: inactive
outcome [8]: inactive

COc1ccc(CCNCc2cc3c(C(C)(C)C)nn(-c4ccc(Cl)cc4)c3[nH]c2=O)cc1OC
growth inhibition [1]: 99% (active)
inhibition [2]: 13%
inhibition [3]: 5%
growth inhibition [4]: 100% (active)
outcome [5]: inactive
outcome [6]: inactive
outcome [7]: inactive
outcome [8]: inactive

CS(=O)(=O)CCNCc1ccc(-c2ccc3c(Nc4ccc(F)cc4Cl)ccnc3c2)o1
growth inhibition [1]: 98% (active)
inhibition [2]: 29%
inhibition [3]: 0%
growth inhibition [4]: 100% (active)
outcome [5]: inactive
outcome [6]: inactive
outcome [7]: inactive
outcome [8]: inactive

CC(C)c1sc(N2CCN(C)CC2)nc1C(=O)Nc1ccc(F)cc1C(F)(F)F
growth inhibition [1]: 99% (active)
inhibition [2]: 3%
inhibition [3]: 4%
growth inhibition [4]: 101% (active)
outcome [5]: inactive
outcome [6]: inactive
outcome [7]: inactive
outcome [8]: inactive

O=C(Nc1ccc(Cl)cc1)N[C@H]1CCN(Cc2ccc(OCCCN3CCCCC3)cc2)C1
growth inhibition [1]: -1%
inhibition [2]: 29%
inhibition [3]: -2%
growth inhibition [4]: 103% (active)
outcome [5]: inactive
outcome [6]: inactive
outcome [7]: inactive
outcome [8]: inactive

CCN(CCC1(c2ccc(Cl)c(Cl)c2)CN(C(=O)c2cc(OC)c(OC)c(OC)c2)CCO1)[C@@H]1C[C@@H]2c3ccccc3C[C@@H]21 (stereo not given in full)
growth inhibition [1]: 65% (active)
inhibition [2]: 26%
inhibition [3]: -4%
growth inhibition [4]: 80% (active)
outcome [5]: inactive
outcome [6]: inactive
outcome [7]: inactive
outcome [8]: inactive

CCc1c(C)nc(-n2nc(C)cc2NC(=O)c2ccc(OC)cc2OC)[nH]c1=O
growth inhibition [1]: 57% (active)
inhibition [2]: 42%
inhibition [3]: 1%
growth inhibition [4]: 96% (active)
outcome [5]: inactive
outcome [6]: inactive
outcome [7]: inactive
outcome [8]: inactive

O=C(c1ccc(-c2cnc3[nH]cc(-c4ccc(C(=O)N5CCOCC5)cc4)c3c2)cc1)N1CCOCC1
growth inhibition [1]: -3%
inhibition [2]: 19%
inhibition [3]: -4%
growth inhibition [4]: 91% (active)
outcome [5]: inactive
outcome [6]: inactive
outcome [7]: inactive
outcome [8]: inactive

CC(=O)Nc1ccc(CN(Cc2ccc(C)cc2)Cc2cccc(Oc3ccccc3)c2)cc1
growth inhibition [1]: 87% (active)
inhibition [2]: 34%
inhibition [3]: 1%
growth inhibition [4]: 84% (active)
outcome [5]: inactive
outcome [6]: inactive
outcome [7]: inactive
outcome [8]: inactive

CCCOc1ccc2ccccc2c1CNCCCCCCNCc1c(OCCC)ccc2ccccc12
growth inhibition [1]: 90% (active)
inhibition [2]: 100% (active)
inhibition [3]: 0%
growth inhibition [4]: 94% (active)
outcome [5]: inactive
outcome [6]: inactive
outcome [7]: inactive
outcome [8]: inactive

Nc1ccc2c(N)c3ccccc3nc2c1
growth inhibition [1]: 74% (active)
inhibition [2]: 20%
inhibition [3]: -2%
growth inhibition [4]: 93% (active)
outcome [5]: inactive
outcome [6]: inactive
outcome [7]: inactive
outcome [8]: inactive

O=C(Nc1ccc(-c2nc3ccccc3[nH]2)cc1)c1ccc(N2CCOCC2)c([N+](=O)[O-])c1
growth inhibition [1]: 28%
inhibition [2]: 47%
inhibition [3]: -8%
growth inhibition [4]: 101% (active)
outcome [5]: inactive
outcome [6]: inactive
outcome [7]: inactive
outcome [8]: inactive

CC[C@H]1CN(Cc2ccccc2Br)CC[C@H]1CCCc1ccnc2ccc(O)cc12
growth inhibition [1]: 2%
inhibition [2]: 12%
inhibition [3]: -4%
growth inhibition [4]: 86% (active)
outcome [5]: inactive
outcome [6]: inactive
outcome [7]: inactive
outcome [8]: inactive

Cc1ccc([C@@H]2CC(=O)CC(c3ccccn3)[C@H]2[N+](=O)[O-])cc1 (stereo not given in full)
growth inhibition [1]: 2%
inhibition [2]: 5%
inhibition [3]: -1%
growth inhibition [4]: 97% (active)
outcome [5]: inactive
outcome [6]: inactive
outcome [7]: inactive
outcome [8]: inactive

O=C(/C=C/c1ccc(Cl)c(Cl)c1)NCCCCCN1CCC(NC(=O)Nc2cccc(Cl)c2Cl)CC1
growth inhibition [1]: 35%
inhibition [2]: 99% (active)
inhibition [3]: -5%
growth inhibition [4]: 104% (active)
outcome [5]: inactive
outcome [6]: inactive
outcome [7]: inactive
outcome [8]: inactive

Nc1ncc(Cc2cc(Cl)c(N)c3ncccc23)c(N)n1
growth inhibition [1]: 95% (active)
inhibition [2]: 5%
inhibition [3]: 1%
growth inhibition [4]: 89% (active)
outcome [5]: inactive
outcome [6]: inactive
outcome [7]: inactive
outcome [8]: inactive

FC(F)(F)c1ccc2nc(-c3ccc(-c4ccc(CNCC5CCCO5)cc4)s3)[nH]c2c1 (stereo not given)
growth inhibition [1]: 98% (active)
inhibition [2]: 47%
inhibition [3]: -6%
growth inhibition [4]: 101% (active)
outcome [5]: inactive
outcome [6]: inactive
outcome [7]: inactive
outcome [8]: inactive
